From PubChem BioAssay (NCI)
About 83,000 compounds went through this panel and 20% of them were active in at least one assay; those are over-represented in the sample as a whole.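 The endpoint reported here, percent growth, reads 100 for growth as untreated, 0 for no net growth and -100 for all cells dead.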 The source made the active and inactive calls. The calls were made as follows: active = growth percent below 10; inactive = the rest.

How the values were obtained:
Assay in all cases: NCI-60 one-dose screen, 48 h (100 = growth as untreated, 0 = no growth, -100 = all killed)
Conditions in all cases: 10 µM unless noted
[1] = tested on: NCI-H23 lung
[2] = tested on: NCI-H226 lung
[3] = tested on: NCI-H322M lung
[4] = tested on: HOP-62 NSCLC
[5] = tested on: NCI-H460 lung
[6] = tested on: HOP-92 NSCLC
[7] = tested on: NCI-H522 lung
[8] = tested on: A549/ATCC NSCLC
[9] = tested on: 786-0 renal
[10] = tested on: COLO 205 colon
[11] = tested on: DU-145 prostate
[12] = tested on: K-562 leukemia
[13] = tested on: MALME-3M melanoma
[14] = tested on: MDA-MB-231 breast
[15] = tested on: RXF 393 renal
[16] = tested on: SF-268 CNS
[17] = tested on: SF-295 CNS
[18] = tested on: SF-539 CNS
[19] = tested on: UACC-257 melanoma
[20] = tested on: M14 melanoma

Measured: growth

CC(=O)N1N=C(c2ccc(Nc3nc(Nc4ccccc4)nc(Nc4ccccc4)n3)cc2)CC1c1ccccc1 (stereo not given)
inactive: [1] 94% | [2] 86% | [3] 84.9% | [4] 77.6% | [5] 86.7% | [6] 61.5% | [7] 89.3% | [8] 79.3% | [9] 86.8% | [10] 68.5% | [11] 97.6% | [12] 68.9% | [13] 78.7% | [14] 71.7% | [15] 137% | [16] 89.2% | [17] 85.6% | [18] 88.8% | [19] 113% | [20] 84.6%

COC(CC(F)F)c1cn(S(=O)(=O)c2ccc(C)cc2)c2ccccc12 (stereo not given)
inactive: [1] 52% | [2] 75.9% | [3] 27.8% | [4] 34.1% | [5] 11.6% | [6] 40.8% | [7] 42.7% | [8] 33.9% | [9] 35.3% | [11] 21.3% | [12] 14.5% | [13] 50.9% | [14] 38.2% | [15] 39.4% | [16] 42% | [17] 15% | [18] 15.7% | [19] 37.1%
active: [10] 3.62% | [20] 7.65%

CC1(C)COB(OCC(C)(C)COB2OCC(C)(C)CO2)OC1
inactive: [1] 101% | [2] 100% | [3] 92.2% | [4] 108% | [5] 107% | [6] 87.9% | [7] 106% | [8] 100% | [9] 104% | [10] 109% | [11] 103% | [12] 106% | [13] 93.8% | [14] 112% | [15] 123% | [16] 100% | [17] 97.4% | [18] 98.3% | [19] 98.6% | [20] 105%

Fc1ccc(CNc2c3ccccc3nc3ccccc23)c(F)c1
active: [6] -2.61%
inactive: [1] 42.8% | [2] 54.8% | [3] 49.2% | [4] 57.2% | [5] 20% | [7] 42.3% | [8] 40.1% | [9] 47.6% | [10] 26.8% | [11] 50.9% | [12] 22.5% | [13] 69.5% | [14] 44.4% | [15] 34.5% | [16] 68.6% | [17] 40.4% | [18] 32.4% | [19] 68.9% | [20] 55.3%

NNc1nc(-c2cccnc2)nc2c1sc(=S)n2-c1ccccc1
inactive: [1] 102% | [2] 105% | [3] 101% | [4] 69.1% | [5] 107% | [6] 84.9% | [7] 58.7% | [8] 87.7% | [9] 89.7% | [10] 98.4% | [11] 106% | [12] 75.5% | [13] 100% | [14] 105% | [15] 114% | [16] 89.6% | [17] 98.1% | [18] 95.6% | [19] 92.3% | [20] 99.9%

Cc1cc(C)c2c(c1)N(C)c1ncnc(-n3cnc4cc(C)ccc43)c1CC2C (stereo not given)
inactive: [1] 37.9% | [2] 49.9% | [3] 48.5% | [4] 31.8% | [6] 38.3% | [8] 26.2% | [9] 22.8% | [11] 14.2% | [13] 45.2% | [14] 36.8% | [16] 40.4% | [19] 45.3%
active: [5] 7.26% | [7] -0.316% | [10] 0.292% | [12] 7.57% | [15] -24.8% | [17] 1.91% | [18] 6.25% | [20] 5.2%

CC(=O)O[C@@H]1C[C@]2(C(C)C)O[C@@]1(C)[C@@H]1CCC(C)=C1[C@@H]2OC(=O)/C=C/c1ccccc1
inactive: [1] 95.3% | [2] 66.2% | [3] 93.4% | [4] 90.6% | [5] 94.2% | [6] 72.8% | [7] 73.3% | [8] 82.3% | [9] 87.6% | [10] 94.1% | [11] 101% | [12] 81.7% | [13] 86.4% | [14] 84.1% | [15] 30.8% | [16] 80.8% | [17] 92.1% | [18] 101% | [19] 90.5% | [20] 93.6%

C#CCOc1cccc(Nc2ncnc3ccc(NC(=O)C=C)cc23)c1
active: [3] 2% | [15] 2.49%
inactive: [1] 65.4% | [2] 61.8% | [4] 58.4% | [5] 81.2% | [6] 14.7% | [7] 15.9% | [8] 34.2% | [9] 35.2% | [10] 68.4% | [11] 24.1% | [12] 46% | [13] 60.8% | [14] 54% | [16] 40.2% | [17] 66.2% | [18] 32.1% | [19] 54.9% | [20] 51.4%
